This note sets out measurements from PubChem BioAssay AID2279 (Southern Research Specialized Biocontainment Screening …, 2010).

Usually inhibition stands for the relative decrease from the control value, in per cent.

Entries with a potency or affinity are not part of this list. Unmarked numbers belong to inactive results. No rule for the calls is given here.

This assay in a line: HIV-1 Env-mediated cell fusion inhibitors, dose response, CCR5-tropic Env (AID 2279). Conditions: CCR5-tropic HIV-1 Env, reporter read-out; series mostly up to 50 µM; inhibition: at the top concentration.
Consider `COc1ccc(OC)c(N2C(=O)/C(=C/c3ccco3)C(=O)NC2=S)c1`, for which the “inhibition” value was 4.55%.

As for `Cc1ccc(N2C(=O)/C(=C/c3ccc(CN(CCC#N)S(C)(=O)=O)o3)C(=O)NC2=S)cc1C`, the “inhibition” value was 13.2%. To `O=C(O)c1cccc2c1NC(c1cccc([N+](=O)[O-])c1)C1CC(Sc3ccccc3[N+](=O)[O-])C(Cl)C21` (stereo not drawn) belongs 31.9%. With `O=C1NC(=S)N(c2ccc(F)cc2)C(=O)/C1=C\c1ccoc1`, the “inhibition” value is -13.8%. Under `O=c1oc2ccccc2c(O)c1C(c1ccc([N+](=O)[O-])cc1)c1c(O)c2ccccc2oc1=O` stands 34.6%. To `COc1ccc(N2C(=O)/C(=C/c3ccco3)C(=O)NC2=S)cc1` belongs 29.1%.

On to `O=C1NC(=S)N(c2ccc(F)cc2)C(=O)/C1=C/c1ccco1`, for which the “inhibition” value is 12.6%. To `NC(=O)Cn1cc(C=C2C(=O)NC(=O)NC2=O)c2ccccc21` belongs 0.56%.
